Source: PubChem (Broad Institute)
Most compounds without a hit are left out; they make up all but 6.7% or so of the library.
T cruzi growth: T. cruzi intracellular proliferation inhibitors, primary screen, cell-based, beta-gal Tulahuen parasites, NIH3T3 host, luminescence; T. cruzi beta-gal in NIH3T3, GalScreen luminescence, 90 h; inhibition, % at 8.34 µM; 77,000 compounds, 5.9% hits;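 active means mean inhibition above about 93%, with at least 55% of replicates each passing it, limit read from the data, passing the limit was not always enough; inconclusive means only one of those two conditions holds; inactive means neither condition holds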
Pf Dd2 inh: P. falciparum Dd2 growth inhibitors, primary screen, SYBR Green fluorescence, single dose replicates; 94,000 compounds, 2.3% hits; activity change, % at 10 µM; AID 1159554, 2015; 72 h; active compounds read low; in the data active means activity change below about -80%; inconclusive means no clear call, values can overlap the other calls
C diff HTS: C. difficile growth inhibitors, primary screen, HTS | Clostridium difficile clinical isolate growth, OD600, 24 h; active compounds read low | growth activity, negative = inhibition, % at 16 µg/mL (by protocol) | 86,000 compounds, 0.25% hits | AID 1259249, 2017;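 active means mean growth activity at or below -80% and every replicate also at or below -80%; inconclusive means mean at or below -80% but some replicate above -80%; inactive means mean growth activity above -80%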;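 further: 0% = DMSO wells and -100% = levofloxacin 16 µg/mL wells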
* = called active by the depositor; ? = inconclusive; . = not tested or not shown.

SMILES	T cruzi growth	Pf Dd2 inh	C diff HTS
CCC(=O)N1CC2(C1)CN(Cc1cccc(Cl)c1)[C@H](CO)c1c2c2ccc(OC)cc2n1C	.	-92.1*	14.3
COc1ccccc1-c1cnc2c(c1)C(=O)N([C@H](C)CO)C[C@H](C)[C@@H](CN(C)Cc1ccc(F)cc1)O2	.	-17.5	4.5
Cc1ccc(-c2ccc3c(c2)O[C@H](CN(C)Cc2ccc(C(=O)O)cc2)[C@H](C)CN([C@H](C)CO)S3(=O)=O)cc1	18.3	-14.5	-1.9
CN(C)CC#Cc1ccc([C@H]2[C@H](CO)N3CCCCN(C(=O)Nc4ccc(F)cc4)C[C@@H]23)cc1	43.4	-57.0	7.6
C[C@@H]1CN([C@@H](C)CO)C(=O)c2cccc(NC(=O)Nc3ccc(F)cc3)c2O[C@H]1CN(C)CC1CC1	-7.8	8.9	19.8
COc1cccc(NC(=O)N2CC(=O)N3[C@H](C2)[C@H](c2ccc(C#CCC4CCCC4)cc2)[C@@H]3CO)c1	.	-44.0	70.1
C[C@H]1CN([C@@H](C)CO)C(=O)c2cccc(NS(=O)(=O)c3ccc(F)cc3)c2O[C@H]1CN(C)Cc1ccc(Cl)c(Cl)c1	53.3	-81.6*	7.4
C[C@H](CO)N1C[C@H](C)[C@@H](CN(C)S(=O)(=O)c2ccc(F)cc2)Oc2ccc(N(C)C)cc2CC1=O	.	-5.1	-6.7
C[C@H](CO)N1C[C@H](C)[C@H](CN(C)C(=O)c2ccncc2)Oc2ncc(C#CC3CCCCC3)cc2C1=O	-80.0	-19.8	1.6
C[C@@H]1CCCCO[C@H](CN(C)S(=O)(=O)c2ccccc2)[C@H](C)CN([C@@H](C)CO)C(=O)c2cc(NC(=O)c3ccccc3)ccc2O1	34.2	-55.8	.
N#C[C@@H]1[C@@H](c2ccc(/C=C/c3ccccc3)cc2)[C@@H](CO)N1C(=O)C1CCCC1	25.7	26.5	4.9
CCCC#Cc1cnc2c(c1)C(=O)N([C@H](C)CO)C[C@H](C)[C@@H](CN(C)S(=O)(=O)c1cccc(OC)c1)O2	88.9	-57.1	-2.2
COc1ccc(S(=O)(=O)Nc2ccc3c(c2)C(=O)N([C@@H](C)CO)C[C@H](C)[C@@H](CN(C)Cc2ccc(Cl)c(Cl)c2)OCCCC[C@@H](C)O3)cc1	17.6	-91.1*	-5.1
C[C@@H]1CN([C@@H](C)CO)C(=O)c2c(c3ccccc3n2C)-c2ccccc2CO[C@@H]1CN(C)C(=O)CCN(C)C	-29.9	-79.0	-5.3
CCCC#Cc1ccc2c(c1)O[C@@H](CN(C)C(=O)c1ccccn1)[C@@H](C)CN([C@@H](C)CO)S2(=O)=O	13.2	-15.4	0.1
COc1ccc2c3c(n(C)c2c1)[C@@H](CO)N(Cc1ccc2c(c1)OCO2)CC31CN(C(=O)c2ccc3c(c2)OCO3)C1	.	-85.0*	18.8
C[C@@H]1CN([C@@H](C)CO)S(=O)(=O)c2ccc(C#Cc3ccncc3)cc2O[C@H]1CN(C)S(=O)(=O)c1ccc(F)cc1	90.5	-86.4*	2.4
COc1ccc(S(=O)(=O)N(C)C[C@@H]2Oc3cc(C4=CCCC4)ccc3S(=O)(=O)N([C@H](C)CO)C[C@H]2C)cc1	23.8	-43.0	14.8
Cc1ccc(-c2ccc3c(c2)O[C@@H](CN(C)C(=O)C2CC2)[C@@H](C)CN([C@H](C)CO)S3(=O)=O)cc1	107.6	-10.0	.
C[C@H](CO)N1C[C@H](C)[C@H](CN(C)Cc2ccc(C(F)(F)F)cc2)Oc2c(NC(=O)NC3CCCCC3)cccc2C1=O	33.8	17.5	-4.1
C[C@H]1CN([C@@H](C)CO)C(=O)Cc2cc(NC(=O)Nc3ccc(F)cc3)ccc2O[C@@H]1CN(C)Cc1ccc(C(=O)Nc2ccccc2N)cc1	.	-85.6*	2.4
CCc1csc(N2[C@@H](C#N)[C@@H](c3ccc(C#Cc4ccc(F)cc4)cc3)[C@@H]2CO)n1	94.0	-47.0	8.4
CC(=O)N(C)C[C@@H]1Oc2cc(C#Cc3ccncc3)ccc2S(=O)(=O)N([C@H](C)CO)C[C@@H]1C	-14.0	-29.1	14.5
COc1ccc(S(=O)(=O)N(C)C[C@@H]2Oc3cc(C4=CCCC4)ccc3S(=O)(=O)N([C@@H](C)CO)C[C@H]2C)cc1	42.0	-46.1	8.7
CNC[C@@H]1Oc2ccc(NC(=O)CCCN(C)C)cc2CC(=O)N([C@H](C)CO)C[C@H]1C	.	45.8	-0.1
SMILES	T cruzi growth	Pf Dd2 inh	C diff HTS
C[C@H](CO)N1C[C@H](C)[C@@H](CN(C)C(=O)Cc2ccccc2)OCCCC[C@H](C)Oc2ccc(NC(=O)Nc3ccccc3)cc2C1=O	48.0	23.9	.
C[C@H]1CN([C@@H](C)CO)C(=O)c2cccc(NC(=O)Nc3ccc(F)cc3)c2O[C@H]1CN(C)C(=O)Nc1ccc(F)cc1	68.9	-7.9	11.6
O=C(Nc1ccccc1F)N[C@H]1CC[C@H](CCNC(=O)C2CCCCC2)O[C@H]1CO	9.5	-16.8	.
COc1ccc(S(=O)(=O)Nc2ccc3c(c2)C(=O)N([C@@H](C)CO)C[C@@H](C)[C@@H](CN(C)Cc2ccc4c(c2)OCO4)OCCCC[C@@H](C)O3)cc1	87.5	-59.6	-2.4
C/C=C/c1ccc2c(c1)O[C@H](CN(C)Cc1cncnc1)[C@@H](C)CN([C@@H](C)CO)S2(=O)=O	.	-13.3	-5.2
C[C@H](CO)N1C[C@H](C)[C@H](CN(C)Cc2ccc(C(=O)Nc3ccccc3N)cc2)Oc2c(NC(=O)c3ccc(-c4nccs4)cc3)cccc2C1=O	93.2	-90.0*	-5.1
CCNC(=O)C[C@@H]1CC[C@H]2[C@@H](COc3ccc(NC(=O)c4ccc(F)cc4)cc3C(=O)N2C)O1	5.7	-1.6	8.3
C[C@H]1CN([C@@H](C)CO)C(=O)Cc2cc(NC(=O)CCCCCC(=O)Nc3ccccc3N)ccc2O[C@H]1CN(C)Cc1ccc(-c2ccccc2)cc1	43.1	-82.3*	0.3
C[C@H](CO)N1C[C@H](C)[C@@H](CN(C)S(=O)(=O)c2ccccc2F)OCc2ccccc2-c2c(n(C)c3ccccc23)C1=O	-107.1	21.6	-5.8
COc1ccc2c3c(n(C)c2c1)[C@H](CO)NCC31CCN(Cc2ccccc2Cl)CC1	.	-84.6*	-1.3
C[C@H]1CN([C@@H](C)CO)S(=O)(=O)c2ccc(C#Cc3ccncc3)cc2O[C@@H]1CN(C)S(=O)(=O)c1ccc(F)cc1	98.4	-88.0*	-2.4
C[C@@H]1CN([C@@H](C)CO)C(=O)c2c(c3ccccc3n2C)-c2ccccc2CO[C@H]1CN(C)Cc1cccc(C(F)(F)F)c1	.	-92.0*	30.8
C[C@@H]1CCCCO[C@@H](CN(C)C(=O)Nc2ccc3c(c2)OCO3)[C@@H](C)CN([C@@H](C)CO)C(=O)c2cc(NC(=O)Cc3ccccc3)ccc2O1	32.3	-83.5*	-0.2
Cc1ccc(S(=O)(=O)N(C)C[C@@H]2Oc3ccc(NC(=O)CCCCCC(=O)Nc4ccccc4N)cc3CC(=O)N([C@@H](C)CO)C[C@@H]2C)cc1	50.2	-87.7*	-5.4
C[C@H](CO)N1C[C@H](C)[C@H](CN(C)Cc2ccc(C(F)(F)F)cc2)OCCCC[C@H](C)Oc2ccc(NC(=O)Nc3ccc4c(c3)OCO4)cc2C1=O	79.3	22.4	.
